NSD2 HMT inh: NSD2 (human) methyltransferase inhibition; inhibition, % at 12.5 µM; O96028; NSD2 peptide methylation, AlphaScreen, 120 min; 0.54% of 310,000 active; AID 743445; in the data active = inhibition above about 50%
PGC1a acetyl inh: modulators of PGC1a acetylation; 0.17% of 350,000 active; inhibition, % at 15.6 µM; AID 651687; U2OS PGC1a acetylation, AlphaScreen anti-acetyl-lysine; with virally co-expressed GCN5 acetyltransferase;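 active = every replicate shows inhibition of at least 40%; inconclusive = mean inhibition at least 40% but some replicate below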;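 also: 0% = neutral control wells and 100% = positive control wells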
Env fusion inh: HIV envelope-mediated fusion inhibition; 1.1% of 360,000 active; AID 651610; inhibition, % at 12.3 µM; HeLa-JRFL Env/CEM21 cell fusion, luciferase;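 active = mean replicate inhibition score of at least 50 and every replicate individually at or above 50; inconclusive = only one of the two criteria met; inactive = mean below 50 and not all replicates reaching 50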;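 also: 0% = plate neutral controls and 100% = maraviroc near 300 nM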
GSIS activator: primary screen for activators of insulin secretion dependent on glucose, INS-1E cells, GLuc reporter luminescence; activation, % at 16.6 µM; 0.61% of 370,000 active; INS-1E GLuc reporter insulin secretion, 2-3 h; AID 743287;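 active = lowest replicate activation of at least 40%, so every replicate reaches that level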;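 also: 0% = median of neutral control wells and 100% = median of IBMX positive control wells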
MLL AF4-AF9 inh: MLL-AF4/AF9 protein interaction inhibition; P42568; AlphaScreen, biotin-AF4 peptide binding to FLAG-AF9; inhibition, % at 10 µM; 0.47% of 350,000 active; AID 651704;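 active = every replicate reaching a set inhibition limit, whatever the replicate mean, cut at about 25% in these data; inconclusive = mean inhibition reaches that limit but some replicates miss it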;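 also: 0% = plate neutral control median and 100% = total signal loss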
Target sequence (P42568 whole entry, looked up): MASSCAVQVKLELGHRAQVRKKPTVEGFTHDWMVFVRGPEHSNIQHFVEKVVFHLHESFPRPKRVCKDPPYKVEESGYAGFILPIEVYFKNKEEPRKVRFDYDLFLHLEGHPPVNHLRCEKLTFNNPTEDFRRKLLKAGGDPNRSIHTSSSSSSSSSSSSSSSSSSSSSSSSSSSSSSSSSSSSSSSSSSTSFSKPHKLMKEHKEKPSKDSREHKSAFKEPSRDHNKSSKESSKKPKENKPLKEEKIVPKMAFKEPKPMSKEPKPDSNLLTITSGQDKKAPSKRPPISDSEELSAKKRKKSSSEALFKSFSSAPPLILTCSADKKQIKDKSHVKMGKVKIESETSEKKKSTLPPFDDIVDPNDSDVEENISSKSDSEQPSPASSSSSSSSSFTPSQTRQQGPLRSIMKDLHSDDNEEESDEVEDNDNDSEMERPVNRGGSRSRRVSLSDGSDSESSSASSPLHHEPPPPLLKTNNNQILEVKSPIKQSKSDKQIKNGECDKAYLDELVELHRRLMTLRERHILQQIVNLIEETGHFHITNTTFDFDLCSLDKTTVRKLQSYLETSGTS
An asterisk follows results filed as active; ? = inconclusive; . = not tested or not shown; + = active, no number; [ ] = remark or other dose. Hits are enriched below; roughly 2.1% of the tested compounds scored in any of these assays.

SMILES	NSD2 HMT inh	PGC1a acetyl inh	Env fusion inh	GSIS activator	MLL AF4-AF9 inh
Cc1ccc(Nc2nc(N)c([N+](=O)[O-])c(N3CCOCC3)n2)cc1	-1.0	.	40.0	55.9*	.
O=C(O)COc1ccccc1/C=N/NC(=O)Cc1csc(Nc2cccc(C(F)(F)F)c2)n1	.	10.2	8.8	-19.4	-1.3
CCCC#Cc1ccc2c(c1)O[C@H](CN(C)S(=O)(=O)c1cccc(F)c1)[C@H](C)CN([C@@H](C)CO)S2(=O)=O	.	2.8	64.1*[16.7 µM]	-7.5	-1.7
CCOC(=O)c1c(NC(=O)C(NCCN(C)C)c2ccccc2)sc2c1CCCC2 (stereo not given)	26.2	.	-1.6	-15.9	28.8*
CN(CCO)c1nc(NCc2ccccc2)c2cnn(C)c2n1	2.8	-0.3	25.9	40.6*	-3.6
C(=C\c1sc(Nc2ccccc2)n[n+]1-c1ccccc1)/c1ccccc1	.	-8.8	21.0	-1.1	30.7*
CCCCN1CC[C@H]2C=CC[C@@H](C(=O)Nc3ccc(Cl)c(C(F)(F)F)c3)[C@H]2C1=O	.	7.0	31.7	-10.3	-3.0
Cc1cc(C)c2c(c1)cc(C)c1nnc(SCC(=O)Nc3ccc(S(=O)(=O)N4CCCCC4)cc3)n12	-2.0	-3.3	-2.6	-28.4	.
Cc1noc(C)c1S(=O)(=O)N(C)C[C@H]1OCCCC[C@@H](C)Oc2ccc(NC(=O)Nc3ccc(C(F)(F)F)cc3)cc2C(=O)N([C@@H](C)CO)C[C@@H]1C	.	5.8	67.2*[16.7 µM]	1.1	-1.2
O=C(O)CN1C(=O)/C(=C/C=C/c2ccccc2)SC1=S	7.9	.	0.6	1.5	-0.5
COc1ccc(/C(C)=N/NC(=O)Cn2nc([N+](=O)[O-])cc2C)cc1	-4.3	.	-20.4	51.0*	.
Cc1cccc(N(C(=O)CNC(=O)c2ccco2)C(C(=O)NC2CCCCC2)c2cccnc2)c1 (stereo not given)	-2.2	.	41.2	-2.2	-16.4
O=C1c2ccccc2C(=O)C12OC2c1cccc2ccccc12 (stereo not given)	101.4*	4.0	-32.8	15.5	-10.0
CCOC(=O)c1cnc(SCC(=O)Nc2cc(OC)ccc2OC)nc1N	-1.9	-13.9	73.9*	.	.
CCOc1ccc(OCCCC(=O)Nc2cc(S(=O)(=O)N3CCOCC3)ccc2N2CCOCC2)cc1	-3.4	2.2	.	-23.2	3.9
O=[N+]([O-])c1cccc(S(=O)(=O)Nc2ccc3cn[nH]c3c2)c1	0.3	.	.	19.0	0.9
CC(=O)N/C(N)=N/c1nc2cc([N+](=O)[O-])ccc2o1	0.2	6.9	-20.9	-2.8	0.0
COC(=O)c1cc(=O)n(-c2ccccc2)c(=Nc2ccccc2)s1	.	.	-8.7	.	28.1*
CCCCOc1ccc(Nc2cc(Cl)ccc2C(=O)O)cn1	11.8	.	62.8*	-32.1	3.2
O=C(Nc1ccccc1)c1ccccc1NS(=O)(=O)c1ccc(Cl)s1	.	-9.4	.	.	.
C[C@@H]1CN([C@@H](C)CO)C(=O)c2cc(N(C)C)ccc2O[C@H]1CN(C)Cc1ccc(-c2ccccc2)cc1	.	-12.8	.	-8.4	34.3*
C[C@@H]1CN([C@@H](C)CO)S(=O)(=O)c2ccc(-c3cccc(F)c3)cc2O[C@@H]1CN(C)S(=O)(=O)c1ccc(F)cc1	.	-3.8	59.4*[16.7 µM]	-3.9	-2.9
COc1cc(C(=O)OCc2cc(=O)c(O)co2)ccc1OC(F)F	-3.6	.	-34.6	52.0*	4.9
O=C(NC1CCCCC1)N[C@@H]1C=C[C@@H](CC(=O)N2CCOCC2)O[C@@H]1CO	.	-7.9	.	14.1	38.2*
CCCNC(=O)N1CC2(C1)CN(Cc1cccc(F)c1)[C@H](CO)c1[nH]c3cc(OC)ccc3c12	.	-4.4	.	2.1	10.9
SMILES	NSD2 HMT inh	PGC1a acetyl inh	Env fusion inh	GSIS activator	MLL AF4-AF9 inh
COc1ccc(C(=O)Nc2nc(-c3ccccc3)c(C(C)=O)s2)c(OC)c1	-6.4	.	-44.2	0.6	-1.2
O=C(Cn1nnc2ccccc21)N/N=C/c1ccco1	0.3	.	-14.1	-1.6	-0.7
CSc1ncccc1C(=O)NCCc1ccc(Cl)cc1	-0.2	0.8	12.4	-20.0	-1.0
Cc1cc(C)c(OCC(=O)OCC(=O)N(C)C2CCS(=O)(=O)C2)c(C)c1 (stereo not given)	0.3	.	-23.6	41.2*	-2.5
O=C(Nc1ccccc1Cl)C(=O)c1cn(CC(=O)N2CCOCC2)c2ccccc12	-3.0	13.0	-27.1	-8.2	-1.4
COc1ccc(NC(=O)COC(=O)[C@@H]2CCCN2C(=O)c2cccs2)cc1	0.0	-3.9	11.2	.	.
C[C@@H]1CCCCO[C@H](CN(C)C(=O)Nc2cccc3ccccc23)[C@@H](C)CN([C@H](C)CO)C(=O)c2cc(NS(=O)(=O)c3ccc(F)cc3)ccc2O1	.	-6.6	3.9[16.7 µM]	-29.1	0.6
CCN(C(=O)C(C)N1C(=O)/C(=C/c2ccco2)SC1=S)C1CCS(=O)(=O)C1 (stereo not given)	26.2	.	0.5	-10.2	8.1
CCC(=O)OCCNc1cc(SCCC(=O)OC)c2nonc2c1[N+](=O)[O-]	2.2	.	14.4	-20.9	.
Cc1cccc(-c2n[nH]c(S(C)(=O)=O)c2C#N)c1	-0.6	.	1.9	3.9	97.4*
COc1ccccc1OCCNS(=O)(=O)c1ccc2oc3ccccc3c2c1	-2.7	.	57.6*	-6.3	.
CC1CCCN(C(=O)C2CCN(S(=O)(=O)c3cccc4cccnc34)CC2)C1 (stereo not given)	.	4.5	-2.5	-3.2	5.7
CCOC(=O)C/C(=N\Nc1ncnc2ccccc12)c1ccccc1	-6.9	.	-0.2	9.9	-3.1
Fc1ccc2[nH]c3c(N4CCc5ccccc5C4)ncnc3c2c1	-0.5	12.1	42.3	-17.6	-2.4
CN(Cc1ccccc1)C(=O)CN1C(=O)NC(C)(c2ccc(Cl)cc2)C1=O (stereo not given)	0.2	-6.8	2.4	-11.1	-2.6
O=C(N1CCCCC1)C1(S(=O)(=O)c2ccccc2)CC=CC1	.	4.4	15.0	4.9	44.0*
CCOc1ccc(/C=C/C2=NNC(=O)CC2)cc1	-0.2	-11.5	27.9	19.7	1.0
Nc1ncc([N+](=O)[O-])c(N2CCCCCC2)n1	-3.0	52.6*	51.6	18.3	0.4
Cc1ccccc1OCC(=O)OCC(=O)N1CCCc2ccccc21	-4.2	-2.6	-0.2	-14.0	-23.2
Fc1ccccc1CNc1ncnc2sccc12	8.2	.	38.8	4.8	-7.5
Cc1c(Br)c([N+](=O)[O-])nn1CC(=O)Nc1sc2c(c1C(=O)OC(C)C)CCCC2	-4.4	5.3	-30.2	46.0*	.
CCOC(=O)N1CCN(C(=O)C[C@@H]2C[C@@]3(C(=O)OCC)CCCC=C3N(Cc3ccc4c(c3)OCO4)C2=O)CC1	.	.	-64.4	.	-0.4
CN(C(=S)Nc1ccc(F)cc1)C(c1ccccc1)c1ccccc1	-2.5	.	-0.1	-28.4	-0.2
Cc1noc(C)c1CSc1nc2ccccc2c(=O)n1-c1ccc(Cl)cc1	1.9	-11.8	62.0*	-39.8	.
COc1ccc2c3c([nH]c2c1)[C@H](CO)N(C(=O)Nc1cccc(F)c1)CC31CN(CC2CC2)C1	.	-4.2	.	-14.7	28.9*
COc1cccc(Cn2c(NCc3cccnc3)nc3c2c(=O)n(C)c(=O)n3C)c1	13.9	71.3*	.	.	.
COc1ccc(/C=C/C2=NNC(=O)CC2)cc1	-2.6	-2.3	59.8*	-0.3	1.5
COc1ccccc1N(CC(=O)NCCSCc1ccccc1)S(=O)(=O)c1ccccc1	-30.8	-3.1	22.3	-21.0	-2.2
COc1ccc(-c2ccc(C(=O)NCc3ccccc3)c3occc23)c(C)c1	-1.4	-21.3	-12.2	.	0.8

Screens from PubChem BioAssay.
